# The supplement of paper PMC8728848
# The full list was thinned out, with the strongest signals kept by preference.
# Key:
# Assay in all cases: glycan array binding signal (z-score within array); higher = stronger binding
# Details in all cases: glycan notation: IUPAC condensed, linker removed; mutation: D22R
# [1] = biological target: Fuc(a1-2)Gal(b1-3)GlcNAc(b1-3)GalNAc
# Summary of the method: (§1)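 Columns mapping to the same glycan were averaged after glycan names were converted to IUPAC-condensed notation. The data come from 3228 arrays in the Consortium for Functional Glycomics database, limited to those with an available protein sequence. Binding is reported as a within-array Z-score averaged across arrays of one protein sequence and across linkers.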
# [2] = biological target: Fuc(a1-2)Gal(b1-3)[Fuc(a1-4)]GlcNAc(b1-2)Man(a1-3)[Fuc(a1-2)Gal(b1-3)[Fuc(a1-4)]GlcNAc(b1-2)Man(a1-6)]Man(b1-4)GlcNAc(b1-4)[Fuc(a1-6)]GlcNAc(b1-4)[Fuc(a1-6)]GlcNAc
# Summary of the method: as §1
# [3] = biological target: Fuc(a1-2)Gal(b1-4)GlcNAc
# Summary of the method: as §1
# [4] = biological target: Fuc(a1-2)Gal(b1-4)GlcNAc(b1-2)Man
# Summary of the method: as §1
# [5] = biological target: Fuc(a1-2)[Gal(a1-3)]Gal(b1-4)GlcNAc(b1-3)GalNAc
# Summary of the method: as §1
# [6] = biological target: Fuc(a1-2)[GalNAc(a1-3)]Gal(b1-3)GalNAc(b1-3)Gal(a1-4)Gal(b1-4)Glc
# Summary of the method: as §1
# [7] = biological target: Fuc(a1-2)[GalNAc(a1-3)]Gal(b1-4)Glc
# Summary of the method: as §1
# [8] = biological target: Fuc(a1-2)[GalNAc(a1-3)]Gal(b1-4)GlcNAc(b1-3)Gal(b1-4)GlcNAc
# Summary of the method: as §1
# [9] = biological target: Fuc(a1-3)[Gal(b1-4)]GlcNAc6S
# Summary of the method: as §1
# [10] = biological target: Gal(a1-2)Gal
# Summary of the method: as §1
# [11] = biological target: Gal(b1-3)Gal
# Summary of the method: as §1
# [12] = biological target: Gal(b1-3)GalNAc(b1-3)Gal
# Summary of the method: as §1
# [13] = biological target: Gal(b1-3)GlcNAc(b1-3)Gal(b1-4)GlcNAc(b1-2)[Gal(b1-3)GlcNAc(b1-3)Gal(b1-4)GlcNAc(b1-6)]Man(a1-6)[Gal(b1-3)GlcNAc(b1-3)Gal(b1-4)GlcNAc(b1-2)Man(a1-3)]Man(b1-4)GlcNAc(b1-4)[Fuc(a1-6)]GlcNAc
# Summary of the method: as §1
# [14] = biological target: Gal(b1-3)GlcNAc(b1-3)Gal(b1-4)GlcNAc(b1-3)Gal(b1-4)GlcNAc(b1-2)[Gal(b1-3)GlcNAc(b1-3)Gal(b1-4)GlcNAc(b1-3)Gal(b1-4)GlcNAc(b1-6)]Man(a1-6)[Gal(b1-3)GlcNAc(b1-3)Gal(b1-4)GlcNAc(b1-3)Gal(b1-4)GlcNAc(b1-2)Man(a1-3)]Man(b1-4)GlcNAc(b1-4)[Fuc(a1-6)]GlcNAc
# Summary of the method: as §1
# [15] = biological target: Gal(b1-4)GlcNAc(a1-6)Gal(b1-4)GlcNAc
# Summary of the method: as §1
# [16] = biological target: Gal(b1-4)GlcNAc(b1-2)Man(a1-3)[GlcNAc(b1-2)Man(a1-6)]Man(b1-4)GlcNAc(b1-4)GlcNAc
# Summary of the method: as §1
# [17] = biological target: Gal(b1-4)GlcNAc(b1-2)Man(a1-6)[GlcNAc(b1-2)Man(a1-3)]Man(b1-4)GlcNAc(b1-4)GlcNAc
# Summary of the method: as §1
# [18] = biological target: Gal(b1-4)GlcNAc(b1-3)Gal(b1-3)GalNAc
# Summary of the method: as §1
# [19] = biological target: Gal(b1-4)GlcNAc(b1-3)Gal(b1-4)GlcNAc(b1-2)Man(a1-3)[Gal(b1-4)GlcNAc(b1-3)Gal(b1-4)GlcNAc(b1-2)Man(a1-6)]Man(b1-4)GlcNAc(b1-4)GlcNAc
# Summary of the method: as §1
# [20] = biological target: Gal(b1-4)GlcNAc(b1-3)Gal(b1-4)GlcNAc(b1-2)[Gal(b1-4)GlcNAc(b1-3)Gal(b1-4)GlcNAc(b1-6)]Man(a1-6)[Gal(b1-4)GlcNAc(b1-3)Gal(b1-4)GlcNAc(b1-2)Man(a1-3)]Man(b1-4)GlcNAc(b1-4)[Fuc(a1-6)]GlcNAc
# Summary of the method: as §1
# [21] = biological target: Gal(b1-4)GlcNAc(b1-3)Gal(b1-4)GlcNAc(b1-3)Gal(b1-4)GlcNAc(b1-2)Man(a1-3)[Gal(b1-4)GlcNAc(b1-3)Gal(b1-4)GlcNAc(b1-3)Gal(b1-4)GlcNAc(b1-2)Man(a1-6)]Man(b1-4)GlcNAc(b1-4)GlcNAc
# Summary of the method: as §1
# [22] = biological target: Gal(b1-4)GlcNAc(b1-3)Gal(b1-4)GlcNAc(b1-3)Gal(b1-4)GlcNAc(b1-2)[Gal(b1-4)GlcNAc(b1-3)Gal(b1-4)GlcNAc(b1-3)Gal(b1-4)GlcNAc(b1-6)]Man(a1-6)[Gal(b1-4)GlcNAc(b1-3)Gal(b1-4)GlcNAc(b1-3)Gal(b1-4)GlcNAc(b1-2)Man(a1-3)]Man(b1-4)GlcNAc(b1-4)[Fuc(a1-6)]GlcNAc
# Summary of the method: as §1
# [23] = biological target: Gal(b1-4)GlcNAc(b1-3)Gal(b1-4)GlcNAc(b1-3)[Gal(b1-4)GlcNAc(b1-3)Gal(b1-4)GlcNAc(b1-6)]GalNAc
# Summary of the method: as §1
# [24] = biological target: Gal(b1-4)GlcNAc(b1-3)Gal(b1-4)GlcNAc(b1-6)[Gal(b1-3)]GalNAc
# Summary of the method: as §1
# [25] = biological target: Gal(b1-4)GlcNAc(b1-6)Gal(b1-4)GlcNAc
# Summary of the method: as §1
# [26] = biological target: Gal3S(b1-4)[Fuc(a1-3)]GlcNAc
# Summary of the method: as §1
binder,measurement,setting,value
MpL2 (Macrolepiota procera) (protein) MSTQVSSGQTYKITNVKAGTVIRLSGEDNKSIIGYPYHSGKNQQWTFNWTGKAWTLRSASSGSYLGIEGTPADGTRLVAVNDPFEWHIWRDEANENAFRIFVPFTNYNLDLSGYGDTTPGTPVQLWWTWEGLHQTWTIDRP,glycan array binding signal (z-score),[1],-0.233
same,glycan array binding signal (z-score),[2],0.051
same,glycan array binding signal (z-score),[3],-0.202
same,glycan array binding signal (z-score),[4],0.129
same,glycan array binding signal (z-score),[5],0.092
same,glycan array binding signal (z-score),[6],-0.533
same,glycan array binding signal (z-score),[7],-0.092
same,glycan array binding signal (z-score),[8],-0.256
same,glycan array binding signal (z-score),[9],0.212
same,glycan array binding signal (z-score),[10],-0.294
same,glycan array binding signal (z-score),[11],0.078
same,glycan array binding signal (z-score),[12],-0.315
same,glycan array binding signal (z-score),[13],10.4
same,glycan array binding signal (z-score),[14],10.8
same,glycan array binding signal (z-score),[15],4.13
same,glycan array binding signal (z-score),[16],-0.978
same,glycan array binding signal (z-score),[17],-0.42
same,glycan array binding signal (z-score),[18],-0.633
same,glycan array binding signal (z-score),[19],2.6
same,glycan array binding signal (z-score),[20],2.5
same,glycan array binding signal (z-score),[21],2.57
same,glycan array binding signal (z-score),[22],2.85
same,glycan array binding signal (z-score),[23],2.76
same,glycan array binding signal (z-score),[24],1.3
same,glycan array binding signal (z-score),[25],-1.1
same,glycan array binding signal (z-score),[26],-0.293
